# Activity calls are given as the source filed them. Rule for the calls: active = hit-call score of the fitted dose curve at least 0.9, where 1 is the maximum; inactive = score below 0.9.
# Experiment: APR_HepG2_CellLoss_1hr: Apredica 1-hour HepG2 Assay for Cell Loss (AID 2282668);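 note: curves fitted both ways against DMSO so gain or loss of cells counts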
# Conditions: high-content imaging
# Procedure: APR_HepG2_1hr is a cell-based, multiplexed-readout assay that uses HepG2, a human liver cell line, with measurements taken at 1 hour after chemical dosing in a 384-well plate.APR_HepG2_CellLoss_1hr is one of 10 assay component(s) measured or calculated from the APR_HepG2_1hr assay. It is designed to make measurements of cell number, a form of viability reporter, as detected with fluorescence intensity signals by HCS Fluorescent Imaging technology.Data from the assay component APR_HepG2_CellLoss_1hr was analyzed into 1 assay endpoint. This assay endpoint, APR_HepG2_CellLoss_1hr, was analyzed with bidirectional fitting relative to DMSO as the negative control and baseline of activity. Using a type of viability reporter, measures of all nuclear dna for gain or loss-of-signal activity can be used to understand the viability at the cellular-level. Furthermore, this assay endpoint can be referred to as a secondary readout, because this assay has produced multiple assay endpoints where this one serves a viability function. To generalize the intended target to other relatable targets, this assay endpoint is annotated to the cell cycle intended target family, where the subfamily is proliferation.
# Cells were treated with dimethyl sulfoxide (DMSO) as a solvent control at a final concentration of 0.5% v/v or with compounds in DMSO with a resulting final DMSO concentration of 0.5% v/v. Compound treatment was done at concentrations of 0.39, 0.78, 1.56, 3.12, 6.24, 12.5, 25, 50, 100, and 200 uM in duplicate on each plate. Cells were treated with compounds for 1, 24, or 72 hr. Carbonyl […] m-chloro-phenylhydrazone (CCCP) and taxol were used as positive controls for mitochondrial function and cytoskeletal stability, respectively; DMSO served as the negative control for this experiment. Cells were fixed by the direct addition of 50 uL formaldehyde in Hank's Balanced Salt Solution (HBSS) to a final concentration of 3.7%. After incubation in the fixation medium for 30 min at room temperature (293-298 K), cells were rinsed twice with HBSS and treated with cell permeabilization buffer (16 uL of 0.5% Triton X-100) for 10 min at room temperature (293-298 K) before labeling. For mitochondrial membrane potential and mitochondrial measurements, pre-fixed cells were incubated with 50 uL of MitoTracker Red CMXRos (Invitrogen) at a concentration of 250 nM for 30 min before fixation. In the remaining cases, post-fixed cells were labeled by incubation with a multiplexed mixture of primary antibodies in HBSS for 60 min at room temperature (293-298 K) to detect immunoreactivity of c-Jun (1:500), phospho-histone H3 (1:100), phospho-histone H2A.x (1:200), p53 (1:400), alpha-tubulin (1:200) and Hoechst 33342 (2 ug/mL). Cells were labeled for multiplexed imaging on two separate plates: a) Hoechst 33342, MitoTracker Red, phospho-histone H3, and alpha-tubulin, and b) Hoechst 33342, phospho-histone H2A.x, and c-Jun. A final rinse with HBSS (50 uL) was performed before analysis. The primary and secondary antibodies for the proteins were phospho-histone H3 (rabbit anti-phospho-histone H3 and FITC-donkey anti-rabbit IgG), phospho-histone H2A.x (mouse anti-phospho-histone H2A.x and FITC-donkey anti-mouse IgG), c-Jun (rabbit anti-phospho-c-Jun and Cy3-donkey anti-rabbit IgG), p53 (sheep anti-p53 and Cy5-donkey anti-sheep IgG), alpha-tubulin (mouse anti-alpha-tubulin and Cy5-donkey anti-mouse IgG). These antibodies are available as the CellCiphr HepG2 assay kit (Millipore).Digital images of each well were captured using a Cellomics ArrayScan VTI (Thermo Scientific Cellomics) (0.8 NA objective, 0.63x optical coupler, and XF-93 filter set) at 20x magnification. The images were acquired using the autofocus feature of the ArrayScan instrument, which entails the following steps. First, the camera focuses on channel 1 (Hoechst 33342), where nuclei are identified. Second, a Z offset of 1 um is used for capturing mitochondria (MitoTracker Red). […]
row,SMILES,outcome
1,CCCCC(O)(Cn1cncn1)c1ccc(Cl)cc1Cl (stereo not given),inactive
2,CSC(=O)c1c(C(F)F)nc(C(F)(F)F)c(C(=O)SC)c1CC(C)C,inactive
3,CCCCC(C#N)(Cn1cncn1)c1ccc(Cl)cc1 (stereo not given),inactive
4,Clc1nc(Cl)nc(Nc2ccccc2Cl)n1,inactive
5,COCc1cnc(C2=NC(C)(C(C)C)C(=O)N2)c(C(=O)O)c1 (stereo not given),inactive
6,COCC(=O)N(c1c(C)cccc1C)C(C)C(=O)OC (stereo not given),inactive
7,CO/N=C(/C1=NOCCO1)c1ccccc1Oc1ncnc(Oc2ccccc2Cl)c1F,inactive
8,Cc1nc(N(C)C)nc(OC(=O)N(C)C)c1C,inactive
9,N#Cc1c(Cl)cccc1Cl,inactive
10,Nc1c(Cl)c(F)nc(OCC(=O)O)c1Cl,inactive
11,COC(=O)NS(=O)(=O)c1ccc(N)cc1,inactive
12,COP(=O)(OC)O/C(C)=C/C(=O)N(C)C,inactive
13,Cc1c(COC(=O)[C@@H]2[C@H](/C=C(\Cl)C(F)(F)F)C2(C)C)cccc1-c1ccccc1,inactive
14,Clc1cccc(C(Cl)(Cl)Cl)n1,inactive
15,CC1(C)C(C=C(Cl)Cl)C1C(=O)OC(C#N)c1cccc(Oc2ccccc2)c1 (stereo not given),inactive
16,N#CN=C1SCCN1Cc1ccc(Cl)nc1,inactive
17,CC(C)C1(C)N=C(c2ncccc2C(=O)O)NC1=O (stereo not given),inactive
18,CS(=O)(=O)c1cc(C(F)(F)F)ccc1C(=O)c1cnoc1C1CC1,inactive
19,CCOP(=S)(OCC)Oc1nc(Cl)n(C(C)C)n1,inactive
20,COc1ccc(-c2ccccc2)cc1NNC(=O)OC(C)C,inactive

row,SMILES,outcome
1,CCOc1nc(C(Cl)(Cl)Cl)ns1,inactive
2,CC1(C)CON(Cc2ccccc2Cl)C1=O,inactive
3,CC(C)=CC1C(C(=O)OCc2coc(Cc3ccccc3)c2)C1(C)C (stereo not given),inactive
4,CCN(CC)c1nc(C)cc(OP(=S)(OC)OC)n1,inactive
5,COC(=O)c1c(C(F)F)nc(C(F)(F)F)c(C2=NCCS2)c1CC(C)C,inactive
6,CN=C=S,inactive
7,CC(C)Oc1cccc(NC(=O)c2ccccc2C(F)(F)F)c1,inactive
8,CNC(=O)N(C)c1nnc(C(C)(C)C)s1,inactive
9,CCOP(=O)(OCC)Oc1nc(Cl)c(Cl)cc1Cl,inactive
10,COP(=S)(OC)SCn1nnc2ccccc2c1=O,inactive
11,CCNP(=S)(OC)O/C(C)=C/C(=O)OC(C)C (stereo not given),inactive
12,COc1cc(OC)nc(NC(=O)NS(=O)(=O)c2ncccc2OCC(F)(F)F)n1,inactive
13,Cc1ccc(N=CN(C)C=Nc2ccc(C)cc2C)c(C)c1,inactive
14,CCCC(=NOCC)C1=C(O)CC(CC(C)SCC)CC1=O (stereo not given),inactive
15,CS(=O)(=O)c1ccc(C(=O)C2C(=O)CCCC2=O)c([N+](=O)[O-])c1,inactive
16,O=C(O)c1c(Cl)ccc2cc(Cl)cnc12,inactive
17,Nc1c(Cl)c(Cl)nc(C(=O)O)c1Cl,inactive
18,O=P(O)(O)CCCl,inactive
19,CC(C)N1C(=O)c2ccccc2NS1(=O)=O,inactive
20,C=CCOC(=O)C(C)(C)OC(=O)c1cc(-n2c(=O)cc(C(F)(F)F)n(C)c2=O)ccc1Cl,inactive

# Source: PubChem BioAssay (EPA / NIEHS)
